From PubChem BioAssay
BRCA1 expr up: BRCA1 expression activation | MCF7-BRCA1-FFLuc reporter, luminescence, 48 h; response scale: scaled: vehicle 0%, 10 µM genistein 100% | Potency, µM (titrated, usually from 46.1 µM), inactives show at the top dose activation, usual class: activators | 1.1% of 380,000 active | AID 624202; further: nearly all actives have a fitted effect of over 80% in size
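Activators of BRCA1 expression were detected as increased firefly luciferase luminescence in engineered MCF7 cells after 48 h compound incubation. Signals were scaled to genistein 10 microM as full activation.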
Mito fusion yeast: inhibitors of mitochondrial division or activators of mitochondrial fusion | S. cerevisiae fusion-defective mutant growth rescue, CellTiterGlo 48 h | Potency, µM (series often up to 46.1 µM), for inactives: top-dose growth rescue (activation), hits mostly activators | 0.23% of 320,000 active | AID 485298; further: % of control where 0% means no effect; nearly all actives have a fitted effect of over 45% in size
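Temperature-sensitive fusion-defective S. cerevisiae (e.g. fzo1-1, mgm1-5) were grown with compound in YPEG medium (3% ethanol, 3% glycerol) for 48 hours at 37C. Growth rescue was measured as viability by CellTiterGlo luminescence after 10 minutes at ambient.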
GLP1R cytotox: cytotoxicity in counter-screen for GLP-1R inverse agonists; AID 624418; Potency, µM (doses to about 38.3 µM), without a hit: at the highest dose activity change, negative = inhibition, actives largely listed as inhibitors; HEK293 cAMP-luciferase reporter cells, luminescence, 24 h; 0.13% of 410,000 active;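 further: loss of luciferase light is scored as toxicity; on the % scale 0 is the no-effect control and ±100 the full control effect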
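Step one: seed cells (200 cells/uL, DMEM with 10% Nu serum, 1% pen-strep). Step two: 12-hour incubation at 37 deg C. Step three: pin 23 nL compound, incubate 24 hr. Step four: add luciferase reagent, read luminescence 12 min later.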
GLP-1R inv ag: acts as inverse agonist at human GLP-1 receptor; Potency, µM (titrated, usually from 38.3 µM), for the others: top-dose activity change, negative = inhibition, hits mostly inhibitors; 1.6% of 410,000 active; P43220; AID 624417; HEK293 GLP-1R CRE-luciferase, luminescence, 24 h; GLP-1R form is constitutively active; further: on the % scale 0 is the no-effect control and ±100 the full control effect; nearly all actives have a fitted effect of over 55% in size
Target sequence (P43220 whole entry, looked up): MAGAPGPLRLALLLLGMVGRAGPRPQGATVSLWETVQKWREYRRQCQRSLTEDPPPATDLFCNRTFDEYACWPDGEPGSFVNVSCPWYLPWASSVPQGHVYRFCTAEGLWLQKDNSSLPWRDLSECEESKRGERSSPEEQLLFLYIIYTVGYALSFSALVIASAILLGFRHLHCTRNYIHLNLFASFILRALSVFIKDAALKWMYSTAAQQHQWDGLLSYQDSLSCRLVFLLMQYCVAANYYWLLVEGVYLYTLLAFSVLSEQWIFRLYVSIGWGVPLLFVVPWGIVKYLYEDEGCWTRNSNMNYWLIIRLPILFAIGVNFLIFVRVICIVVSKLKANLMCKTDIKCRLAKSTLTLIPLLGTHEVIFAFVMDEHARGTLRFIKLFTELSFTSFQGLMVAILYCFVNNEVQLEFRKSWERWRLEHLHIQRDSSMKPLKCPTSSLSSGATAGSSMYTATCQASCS
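HEK293 cells stably co-expressing a cAMP-responsive luciferase reporter and constitutively active GLP-1R were seeded, incubated 12 h, then exposed to compounds for 24 h at 37 C. Luminescence was read 12 min after detection reagent; inverse agonists lower signal.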
GLP1R ag: GLP-1 receptor (human) agonism | 0.007% of 380,000 active | P43220 | AID 624172 | HEK293 GLP-1R CRE-luciferase, luminescence, 4-6 h; cells express a hypersensitive GLP-1R form | Potency, µM (doses to about 45.6 µM), without a hit: at the highest dose activation, actives largely listed as activators; further: % of control where 0% means no effect
* = called active by the depositor; [ ] = another dose, or the depositor's remark. Rows were chosen to be rich in hits. Some 2.8% of all compounds tested hit in one or more screens of this group. The call rests on the fitted dose curve; in most records, active means well fitted curve in the direction sought with a large enough effect; inconclusive means small, poorly fitted or top-dose-only effect, or another doubt; inactive means no such curve, though single readings can be large; an effect the other way counts as inactive or inconclusive. Potency means the concentration at half of the fitted maximal effect.

`CN(Cc1nc2ccccc2c(=O)[nH]1)Cc1nc2ccsc2c(=O)[nH]1` gave BRCA1 expr up -16.3%, Mito fusion yeast 10.9%, GLP1R cytotox 12.6µM*, GLP-1R inv ag -17.8% and GLP1R ag 6.1%.
COc1cccc(-n2c(SCc3ccc(F)cc3)nc3c([nH]c4ccccc43)c2=O)c1 was read as BRCA1 expr up -44.0%, GLP1R cytotox -15.3%, GLP-1R inv ag 8.91µM* and GLP1R ag 3.6%.
CN(C)c1ccc(C=c2c3ccccc3n3c2cc(-c2ccccc2)[n+]3C)cc1 was read as BRCA1 expr up -96.8%, GLP1R cytotox inconclusive, GLP-1R inv ag inconclusive and GLP1R ag -28.0%.
`Cc1cc(C)cc(N(CC(=O)Nc2cccc(C)n2)S(=O)(=O)c2c(C)noc2C)c1` gave BRCA1 expr up -27.2%, Mito fusion yeast 2.7%, GLP1R cytotox -5.4%, GLP-1R inv ag 8.91µM* and GLP1R ag -2.0%.
COc1ccc(Cl)cc1NC(=O)CSc1nc(=O)n(CCN(C)C)c2c1CCCC2 was read as BRCA1 expr up -39.7%, Mito fusion yeast -3.4%, GLP1R cytotox -0.2%, GLP-1R inv ag 11.2µM* and GLP1R ag -1.3%.
COC(=O)c1c(C)[nH]c(C=O)c1-c1ccccc1 was read as BRCA1 expr up 63.6%, Mito fusion yeast 9.9%, GLP1R cytotox -5.4%, GLP-1R inv ag 29.9% and GLP1R ag 22.3%.
CN(C)CCCN(C(=O)CCOc1ccccc1)c1nc2ccc(F)cc2s1 was read as BRCA1 expr up -85.9%, Mito fusion yeast -3.0%, GLP1R cytotox 10µM*, GLP-1R inv ag inconclusive and GLP1R ag -11.1%.
CNC(=O)c1c(Cl)cnn1-c1ccc(C)cc1 was read as BRCA1 expr up 6.31µM*, Mito fusion yeast 4.8%, GLP1R cytotox -1.3%, GLP-1R inv ag -6.5% and GLP1R ag -2.6%.
CN(C)c1cc(N/N=C/c2ccc(Cl)cc2)nc(N(C)C)n1 was read as BRCA1 expr up -64.5%, Mito fusion yeast 1.8%, GLP1R cytotox inconclusive, GLP-1R inv ag 2.51µM* and GLP1R ag -0.7%.
`CCCc1cc(-c2nc(N)ncc2-c2csc(C)n2)c(O)cc1OC` gave BRCA1 expr up -43.7%, Mito fusion yeast 4.8%, GLP1R cytotox -3.3%, GLP-1R inv ag 16.6% and GLP1R ag 16.1%.
C=CCc1ccc(OCCCOc2ccc(C)c(C)c2)c(OC)c1 was read as BRCA1 expr up -10.3%, Mito fusion yeast -1.4%, GLP1R cytotox -2.0%, GLP-1R inv ag inconclusive and GLP1R ag 0.1%.
For O=C(NCc1ccccn1)c1ccc(N2CCCC2=O)cc1 the results were BRCA1 expr up 12.6µM*, Mito fusion yeast 0.5%, GLP1R cytotox 16.6%, GLP-1R inv ag 26.8% and GLP1R ag 0.5%.
`O=C1NC(=Nc2ccc(F)cc2)CS1` gave BRCA1 expr up 3.5%, Mito fusion yeast -3.0%, GLP1R cytotox 2.7%, GLP-1R inv ag 1.4% and GLP1R ag -0.6%.
COc1cccc(/C=N/NC(=O)c2nnn(-c3nonc3N)c2-c2cccs2)c1 was read as BRCA1 expr up -19.0%, Mito fusion yeast -11.1%, GLP1R cytotox -2.6%, GLP-1R inv ag inconclusive and GLP1R ag -4.2%.
For Cc1cccc(S(=O)(=O)N(CC(=O)Nc2ccccc2C)Cc2ccco2)c1 the results were BRCA1 expr up -21.7%, Mito fusion yeast 3.2%, GLP1R cytotox -16.3%, GLP-1R inv ag 8.91µM* and GLP1R ag -0.3%.
Screening FC(F)(F)c1cccc(Cc2noc(CN3CCC(c4ccncc4)CC3)n2)c1 returned BRCA1 expr up -16.6%, Mito fusion yeast -0.8%, GLP1R cytotox -4.1%, GLP-1R inv ag 2.51µM* and GLP1R ag 27.3%.
Screening O=C(CCCSc1nnc(-c2cccs2)n1CC1CCCO1)c1ccccc1 (centres undefined) returned BRCA1 expr up -8.2%, Mito fusion yeast 2.3%, GLP1R cytotox -14.6%, GLP-1R inv ag 7.94µM* and GLP1R ag 0.0%.
For Cc1ccc(S(=O)(=O)Oc2ccccc2)cc1 the results were BRCA1 expr up 14.3%, GLP1R cytotox -7.1%, GLP-1R inv ag inconclusive and GLP1R ag 9.2%.
